From article PMC7819943, “Rice protein-binding microarrays: a tool to detect cis-acting elements near promoter regions in rice”
In all, about 68,000 sequences were measured (“fluorescence intensity (a.u.)”: median about 9,100, highest 2% from about 16,000 on). Shown is part of a subset that was picked to be rich in the highest values.

What follows are sequences tested against OsWRKY34 (Oryza sativa, UniProt Q0JBA9 1-250) (assay: protein-binding microarray (RPBM); PBS, 2% BSA, 51.3 ng/ul salmon testes DNA, 50 uM zinc acetate, 200 nM TF, 25 C, 1 h; high values mean tight binding). Settings: protein: recombinant; tags: N-terminal polyhistidine and DsRed monomer fusion (pET32a); label: CyDye5-dUTP incorporated in the synthesized complementary strand; 3' TTTTT single-stranded linker to array surface; dsDNA, one strand shown.
OsWRKY34, sequence (Q0JBA9 entry or part of it): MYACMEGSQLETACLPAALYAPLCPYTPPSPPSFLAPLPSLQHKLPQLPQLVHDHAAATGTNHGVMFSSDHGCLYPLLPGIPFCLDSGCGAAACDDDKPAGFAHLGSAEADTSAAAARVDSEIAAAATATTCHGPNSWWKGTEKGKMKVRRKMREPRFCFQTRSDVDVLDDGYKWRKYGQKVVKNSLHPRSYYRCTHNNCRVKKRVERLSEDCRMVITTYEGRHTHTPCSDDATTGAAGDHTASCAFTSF
Outline: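 Binding signal is defined as the fluorescence intensity of each feature in arbitrary units, read on an Axon 4000B scanner. Transcription factors with N-terminal polyhistidine and DsRed fusions came from E. coli BL21-CodonPlus and were purified on Ni–NTA. They were incubated at 200 nM for 1 h at 25 °C on a custom Agilent array that had been made double-stranded with Cy5-dUTP, with 50 µM zinc acetate present, and the array was washed.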
For “CCACCTGCCAGCCTGTACCCACCCCTCCCTACTGTTATACCGGAGTCACCTAGTGCAG”, the binding signal was 8640 fluorescence intensity (a.u.).
“GAGCGGGGAGGCGGCGGATCTAGGGTTTGGTTGGGTTTTTCGGAGTCACCTAGTGCAG” was tested, and the binding signal was 15300 fluorescence intensity (a.u.).
For “AGTTACTGAGTTAGACGTCTCAAGCTGTGTCGTGGAATAACGGAGTCACCTAGTGCAG”, the binding signal was 8700 fluorescence intensity (a.u.).
With “TGGTTGGTTTGTTGGGTTCTTTTCCTTTTTTTTGTTTCTTCGGAGTCACCTAGTGCAG” the binding signal was 26700 fluorescence intensity (a.u.).
“ATCTGTATCTTTGTTTATTTTTTTTATTTTTCTCCCATTTCGGAGTCACCTAGTGCAG” was tested, and the binding signal was 10600 fluorescence intensity (a.u.).
“TTCCGGCCCGCGTTCTTTTTGAAGTCCAGTTTACGTCCTTCGGAGTCACCTAGTGCAG” was tested, and the binding signal was 10800 fluorescence intensity (a.u.).
With “TAGCACTAAAACGAGAGGCCTTTTGATTTAGATTTTGCCACGGAGTCACCTAGTGCAG” the binding signal was 21900 fluorescence intensity (a.u.).
In the case of “CTCCAACCTAACCCCTGCCTGCCTGCATCAACCATATATGCGGAGTCACCTAGTGCAG”, the binding signal is reported as 8720 fluorescence intensity (a.u.).
“GCACGCATGCAGTTCCTTGACCAATTCTCACATCAACCACCGGAGTCACCTAGTGCAG” was tested, and the binding signal was 9100 fluorescence intensity (a.u.).
For “GAGTGCCTATTCAATTGCCTTTTGTTTGTCAACGTTTCTCCGGAGTCACCTAGTGCAG”, the binding signal was 8080 fluorescence intensity (a.u.).
In the case of “GTAGTAGGGGAGGAGTGTATCTAGTAGTATAGGGAGGGAGCGGAGTCACCTAGTGCAG”, the binding signal is reported as 13000 fluorescence intensity (a.u.).
With “CGGCTCGGCTCGGCTCGCGCGGCGGCGGCGGCGGGGCGGCCGGAGTCACCTAGTGCAG” the binding signal was 8890 fluorescence intensity (a.u.).
For “CTTTCTTGCAATTTTGGTCTTCTTTCCTTTTGATTTGGTTCGGAGTCACCTAGTGCAG”, the binding signal was 9200 fluorescence intensity (a.u.).
“CTGGGTGGGGAATTGGTTTAGTGAAGGATTAGTTGCTGATCGGAGTCACCTAGTGCAG” was tested, and the binding signal was 9770 fluorescence intensity (a.u.).
For “TTTATGTAATGCCTTAAGATCACACATTGACTTATTTTTGCGGAGTCACCTAGTGCAG”, the binding signal was 8050 fluorescence intensity (a.u.).
With “CACTTTATTTTTGAAAATTCGGGTGGGTAAGCTGGTGACTCGGAGTCACCTAGTGCAG” the binding signal was 19200 fluorescence intensity (a.u.).
For “CAGAGCTCTTCCTGCTGTACCTACCAAGCTCTTACTTTGACGGAGTCACCTAGTGCAG”, the binding signal was 8060 fluorescence intensity (a.u.).
“TTTGCACTGGTTTTGTAAGTTGGGGATGTATTGTATGAGGCGGAGTCACCTAGTGCAG” was tested, and the binding signal was 9560 fluorescence intensity (a.u.).
In the case of “GGTGATCTTTGTATTCTTTTTCTGCAGCGAACATATAGCTCGGAGTCACCTAGTGCAG”, the binding signal is reported as 16300 fluorescence intensity (a.u.).
With “CCCATTCTAGATATTAACTACTAATCTGACTCTATTTTTTCGGAGTCACCTAGTGCAG” the binding signal was 8880 fluorescence intensity (a.u.).
In the case of “TTTTAATGTATGACGCTGTTGACTTTTTATCCAACGTTTGCGGAGTCACCTAGTGCAG”, the binding signal is reported as 16400 fluorescence intensity (a.u.).
With “AATGTATAGGTGGTCCCGTGCTTTTGTATTGTGTTTGCGTCGGAGTCACCTAGTGCAG” the binding signal was 10400 fluorescence intensity (a.u.).
In the case of “CTTCCTTTTCTCTTCTTCTTCTTCTTCTTTTGCGTGGGGACGGAGTCACCTAGTGCAG”, the binding signal is reported as 9650 fluorescence intensity (a.u.).
In the case of “TCCGGAGTCTGCACCCATCTTCCCCACGTGCGCGCCCATCCGGAGTCACCTAGTGCAG”, the binding signal is reported as 8980 fluorescence intensity (a.u.).
For “GGTGCGGCGGTGGGCGGCATGGAGATGGGGAGAGGAGGCGCGGAGTCACCTAGTGCAG”, the binding signal was 10600 fluorescence intensity (a.u.).
With “GCCTTTTTAAATTTTTTTATCACATCAAAACTTTTTTATACGGAGTCACCTAGTGCAG” the binding signal was 8370 fluorescence intensity (a.u.).
For “TTCTAAATTTGAAACGGTTTTATGACTTCTTTTCAGCGTTCGGAGTCACCTAGTGCAG”, the binding signal was 8520 fluorescence intensity (a.u.).
For “GATCTCCATCTCCATCTCTCTCTCTCTCTCGAGCAGAGCACGGAGTCACCTAGTGCAG”, the binding signal was 8360 fluorescence intensity (a.u.).
In the case of “GGTGACGGCGGCTGTCTTCTTCGTAGGGTGCGGGGTGGCTCGGAGTCACCTAGTGCAG”, the binding signal is reported as 8880 fluorescence intensity (a.u.).
For “CAGCCATCGCCTCCCCGACTCCCGTCGTTGTCCACCCCGTCGGAGTCACCTAGTGCAG”, the binding signal was 8260 fluorescence intensity (a.u.).
With “GGGGCTGTTTGGTTTCCAGGGACTTATTCCAAGTCCCTGTCGGAGTCACCTAGTGCAG” the binding signal was 9750 fluorescence intensity (a.u.).
In the case of “GTTTCCATAGCATTACACTTTTGTAACTATTATTGTTTTGCGGAGTCACCTAGTGCAG”, the binding signal is reported as 9760 fluorescence intensity (a.u.).
In the case of “AATGTTTGGGTTCGAATTTAGTGGGTGGGTTTGGAGTTTGCGGAGTCACCTAGTGCAG”, the binding signal is reported as 12800 fluorescence intensity (a.u.).
In the case of “TCACCCCGCCGCCGCCATCCAGGCGCCGACGACCTCCCATCGGAGTCACCTAGTGCAG”, the binding signal is reported as 8840 fluorescence intensity (a.u.).
With “TACTCTCTCTGTCCCCTTTTGTTTTTTTTCCTGTATACTGCGGAGTCACCTAGTGCAG” the binding signal was 8690 fluorescence intensity (a.u.).
In the case of “GTACTATGTATTGTCCCATCGTTGTATAGGTTGGTTTTTTCGGAGTCACCTAGTGCAG”, the binding signal is reported as 8240 fluorescence intensity (a.u.).
“TTCGTTTCAAAATATTTGACACCGTTGACTTTTTAGCACACGGAGTCACCTAGTGCAG” was tested, and the binding signal was 25700 fluorescence intensity (a.u.).
For “GATAGGGTTAGCAGGGTGGGAAAATATATTTATTATAGTTCGGAGTCACCTAGTGCAG”, the binding signal was 18700 fluorescence intensity (a.u.).
With “CGACGTACCGTAGCCGATTTCTGTTGCTATTATCATGTTCCGGAGTCACCTAGTGCAG” the binding signal was 9450 fluorescence intensity (a.u.).
In the case of “ACTGAGTATTATTATATCCTAACTAAGTTATCGTACATTCCGGAGTCACCTAGTGCAG”, the binding signal is reported as 8060 fluorescence intensity (a.u.).
With “TTTATTAGTTTGTGTCCTGGTTTTCTTTTTCAGTTAGATTCGGAGTCACCTAGTGCAG” the binding signal was 8430 fluorescence intensity (a.u.).
In the case of “CTGCTGCCGCCGCCTCCTGGCCGCCGCCGCGGCGAGCGCGCGGAGTCACCTAGTGCAG”, the binding signal is reported as 8280 fluorescence intensity (a.u.).
With “GGAGGCCTAGGTGGTGGTGGTGGTCTTGGTGGAGGAGGGGCGGAGTCACCTAGTGCAG” the binding signal was 28600 fluorescence intensity (a.u.).
With “TTGTTACTTTAATTTGTACATCATCATGCGGGTCCGTATACGGAGTCACCTAGTGCAG” the binding signal was 16600 fluorescence intensity (a.u.).
With “ACCCCATTTTTTTTGAAAATTCTCGAATTTTATTTTTTTTCGGAGTCACCTAGTGCAG” the binding signal was 8750 fluorescence intensity (a.u.).
With “TGAGGTTTTGGGTTCTTGGGCACTTCTTGTTCTAGCCAAGCGGAGTCACCTAGTGCAG” the binding signal was 9900 fluorescence intensity (a.u.).
